# Test results reported in PubChem BioAssay (EPA / NIEHS).
# Inconclusive results are not listed. Calls of active or inactive are those of the source. How the source made its calls, unless noted: active means hit-call score of the fitted dose curve at least 0.9, where 1 is the maximum; inactive means score below 0.9.
# How the values were obtained:
# [1] = biological target: Estrogen receptor (Homo sapiens) (UniProt P03372); test: OT_ER_ERaERa_1440: Odyssey Thera (OT) 24-hour HEK293T Protein-Complementation Assay for Estrogen Receptor-alpha/-alpha Homodimer (AID 2283349; active means hit-call score of the fitted dose curve at least 0.9, where 1 is the maximum;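 further: hits raise fluorescence above DMSO for agonists and antagonists alike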)
# Method in brief: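 HEK293T cells stably expressing the human ER alpha ligand-binding domain (aa 310-547) as a homodimer PCA were dosed for 24 hours. Fluorescence intensity was read by laser scanning cytometry, and gain of signal was fitted relative to DMSO vehicle.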
# [2] = CPHEA_Stoker_NIS_Cytotoxicity: Cytotoxicity Assessment for CPHEA's Radioactive Iodide Uptake (RAIU) Assay for Sodium/Iodide Symporter (NIS) Inhibition, Stoker and Laws Labs (AID 2283897; active means hit-call score of the fitted dose curve at least 0.9, where 1 is the maximum)
# Method in brief: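 hNIS-HEK293T-EPA cells, human NIS expressed in HEK293T, treated 2 h with chemicals (0.001–100 uM, 0.5% final DMSO). ATP content read by CellTiter-Glo luminescence; loss of signal analysed relative to DMSO.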
# [3] = biological target: human Phosphoinositide 3-kinase alpha (PI3Ka), PIK3CA (gene 5290) (UniProt P42336); test: NVS_ENZ_hPI3Ka: NovaScreen (NVS) Enzymatic Assay for human Phosphoinositide 3-kinase alpha (PI3Ka) (AID 2283196; active means hit-call score of the fitted dose curve at least 0.9, where 1 is the maximum)
# Method in brief: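 Recombinant human PI3Kα with fluorescent substrate, 1 h, product separated by electrophoretic mobility shift; 25 uM duplicate screen, hits (e.g., 30% inhibition) retested singly up to 50 uM; loss of signal vs DMSO.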
# [4] = biological target: chimpanzee Androgen Receptor (AR), AR (gene 747460) (UniProt O97775); test: NVS_NR_cAR: NovaScreen (NVS) Nuclear Receptor Binding Assay for chimpanzee Androgen Receptor (AR) (AID 2283346; active means hit-call score of the fitted dose curve at least 0.9, where 1 is the maximum;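 further: radioligand displacement from AR measured by scintillation counting in a cell-free assay; a loss of bound radioligand signal versus DMSO counts as binding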)
# Method in brief: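 Radioligand binding to chimpanzee AR expressed in Sf9/Sf21 cells, cell-free, measured 72 h after dosing by lysate-based scintillation counting. Loss of signal vs DMSO; initial duplicate screen at 25 uM, actives retested in concentration series.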
# [5] = CCTE_Shafer_MEA_acute_firing_rate_mean: CCTE's Neural Acute Assay for Mean Firing Rate, Shafer Lab (AID 2284009);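 further: analyzed for loss of signal so actives lower firing rate relative to DMSO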
# Method in brief: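 Rat primary cortical neurons on 48-well MEA plates, dosed at 0.03-40 uM on DIV 13 or 15; 40 min spontaneous activity recorded at 37 C before and after compound. Spike rate per electrode averaged per well, expressed as percent change from baseline.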
# [6] = CCTE_Shafer_MEA_acute_burst_number: CCTE's Neural Acute Assay for Single-Electrode Bursts, Shafer Lab (AID 2284013)
# Method in brief: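 Primary rat cortical neurons on 16-electrode MEA wells, treated on DIV 13 or 15 with compound at 0.03-40 uM. Single-electrode burst count from 40-min recordings at 37 C before and after exposure; percent change from baseline per well, DMSO negative control.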
# [7] = CCTE_Shafer_MEA_acute_burst_duration_mean: CCTE's Neural Acute Assay for Mean Burst Duration, Shafer Lab (AID 2284014);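 further: hits are decreases in mean burst duration relative to DMSO controls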
# Method in brief: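 Rat primary cortical neurons on 48-well MEA, treated at DIV 13 or 15 with 0.03-40 uM in at least 3 wells. Value is percent change in mean burst duration, comparing 40 min recordings at 37 C before and during exposure.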
# [8] = CCTE_Shafer_MEA_acute_per_burst_spike_number_mean: CCTE's Neural Acute Assay for Average Number of Spikes Per Burst, Shafer Lab (AID 2284015);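 further: hits are decreases in mean spikes per burst versus baseline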
# Method in brief: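 Rat primary cortical neurons on 48-well MEAs (DIV 13 or 15) were treated with 0.03-40 uM compound at 37 C. Mean spikes per burst over 40 min were recorded before and after exposure and expressed as percent change from baseline, relative to DMSO.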
# [9] = CCTE_Shafer_MEA_acute_interburst_interval_mean: CCTE's Neural Acute Assay for Mean Interburst Interval, Shafer Lab (AID 2284016);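 further: percent change of mean interburst interval versus each well's own pre-dose baseline; curves fitted for decrease in interburst interval relative to DMSO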
# Method in brief: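 Rat primary cortical neurons on 48-well MEAs at DIV 13 or 15 were exposed acutely to 0.03-40 uM. Spikes detected at 8x rms noise, 37 C. Mean interburst interval from 40 min recordings expressed as percent change from 40 min pre-treatment baseline.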
# [10] = CCTE_Shafer_MEA_acute_burst_percentage_mean: CCTE's Neural Acute Assay for Percentage of Spikes in a Burst, Shafer Lab (AID 2284017);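 on AC50: curve fitted for loss of signal so potency reflects decreased burst percentage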
# Method in brief: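 Primary rat cortical neurons on 48-well MEA plates, treated on DIV 13 or 15 at 0.03-40 uM. Spikes detected at 8x rms noise at 37C; percent change from 40-min baseline to 40-min post-dose recording, fitted versus DMSO.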
# [11] = CCTE_Shafer_MEA_acute_burst_percentage_std: CCTE's Neural Acute Assay for Standard Deviation of Burst Percentage, Shafer Lab (AID 2284018);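 further: fitted in the negative direction so actives lower burst percentage SD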
# Method in brief: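 Rat primary cortical neurons on 48-well MEAs, DIV 13 or 15, 37 C. 40-min baseline then 40-min recording with compound (0.03-40 uM); well-level SD of per-electrode burst spike percentage, expressed as percent change from baseline.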
# [12] = CCTE_Shafer_MEA_acute_per_network_burst_spike_number_std: CCTE's Neural Acute Assay for Standard Deviation of Number of Spikes in a Network Burst, Shafer Lab (AID 2284020);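 further: fitted for decrease in spike-number SD versus DMSO so actives lower it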
# Method in brief: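 Rat primary cortical neurons on 48-well MEA (16 electrodes/well), treated DIV 13 or 15 at 0.03-40 uM, ≥3 wells per compound. 40 min recordings at 37 C before and after dosing; value is percent change in network-burst spike-number SD, negative direction vs DMSO.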
# [13] = CCTE_Shafer_MEA_acute_per_network_burst_electrodes_number_mean: CCTE's Neural Acute Assay for Mean Number of Electrodes in a Network Burst, Shafer Lab (AID 2284021);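 further: curves fitted for decreases only so hits reduce electrodes per burst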
# Method in brief: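 Rat primary cortical neurons on 48-well MEAs, DIV 13 or 15, were treated at 0.03-40 uM. Spikes were detected at 8x rms noise and recorded at 37 C. The mean electrodes per network burst in a 40 min exposure recording was expressed as percent change from a 40 min baseline.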
# [14] = CCTE_Shafer_MEA_acute_network_burst_percentage: CCTE's Neural Acute Assay for Percentage of Network Bursts, Shafer Lab (AID 2284022);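 further: curves fitted for loss so actives lower network burst percentage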
# Method in brief: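 Rat primary cortical neuron networks on 48-well MEA plates, DIV 13 or 15, treated acutely with compound (0.03-40 uM, at least three wells). Percent of spikes within network bursts compared between 40-min recordings before and during exposure at 37 C, expressed as percent change.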
# [15] = CCTE_Shafer_MEA_acute_cross_correlation_area: CCTE's Neural Acute Assay for Area of Cross Correlation, Shafer Lab (AID 2284024);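 further: curves fitted for loss of cross-correlation area so actives lower synchrony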
# Method in brief: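 Rat primary cortical neurons on 48-well MEA, DIV 13 or 15; compounds 0.03-40 uM. Baseline and post-exposure 40 min recordings at 37 C; percent change in area under pooled inter-electrode cross-correlation near zero lag, relative to DMSO.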
# [16] = CCTE_Shafer_MEA_acute_cross_correlation_HWHM: CCTE's Neural Acute Assay for Cross Correlation at Half Width at Half Maximum, Shafer Lab (AID 2284026);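 further: percent change per well from pre-dose baseline in spike cross-correlogram half width; hits are a decrease in cross-correlogram half width relative to DMSO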;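 on outcome: spontaneous network firing of rat primary cortical neurons on multiwell microelectrode arrays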
# Method in brief: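 Rat primary cortical neurons on 48-well MEA plates; 40-min baseline and 40-min post-exposure recordings at 37 C on DIV 13 or 15, compounds 0.03-40 uM. Spikes detected at 8x rms noise; percent change in cross-correlogram HWHM per well vs baseline.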
# [17] = CCTE_Shafer_MEA_acute_LDH: CCTE's Lactate Dehydrogenase Assay for Cytotoxicity in the Neural Acute Assay, Shafer Lab (AID 2284086; active means hit-call score of the fitted dose curve at least 0.9, where 1 is the maximum;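 further: active means LDH release rises above DMSO vehicle level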)
# Method in brief: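 Medium from rat cortical neuron MEA cultures sampled right after the 40 min compound-exposure recording; released LDH measured by absorbance at 490 nm. Analyzed as signal gain relative to DMSO.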
# [18] = biological target: human Norepinephrine Transporter (NET), SLC6A2 (gene 6530) (UniProt P23975); test: NVS_TR_hNET: NovaScreen (NVS) Transporter Assay for human Norepinephrine Transporter (NET) (AID 2283377; active means hit-call score of the fitted dose curve at least 0.9, where 1 is the maximum)
# Method in brief: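 Cell-free radioligand binding using CHO-derived membrane protein expressing human NET, read by filter scintillation counting 1 h after dosing; loss of signal vs DMSO. Initial duplicate screen at 25 uM, actives retested in concentration series.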
# Estrogen receptor (Homo sapiens), sequence (P03372 whole entry, looked up, the tested form may be a part): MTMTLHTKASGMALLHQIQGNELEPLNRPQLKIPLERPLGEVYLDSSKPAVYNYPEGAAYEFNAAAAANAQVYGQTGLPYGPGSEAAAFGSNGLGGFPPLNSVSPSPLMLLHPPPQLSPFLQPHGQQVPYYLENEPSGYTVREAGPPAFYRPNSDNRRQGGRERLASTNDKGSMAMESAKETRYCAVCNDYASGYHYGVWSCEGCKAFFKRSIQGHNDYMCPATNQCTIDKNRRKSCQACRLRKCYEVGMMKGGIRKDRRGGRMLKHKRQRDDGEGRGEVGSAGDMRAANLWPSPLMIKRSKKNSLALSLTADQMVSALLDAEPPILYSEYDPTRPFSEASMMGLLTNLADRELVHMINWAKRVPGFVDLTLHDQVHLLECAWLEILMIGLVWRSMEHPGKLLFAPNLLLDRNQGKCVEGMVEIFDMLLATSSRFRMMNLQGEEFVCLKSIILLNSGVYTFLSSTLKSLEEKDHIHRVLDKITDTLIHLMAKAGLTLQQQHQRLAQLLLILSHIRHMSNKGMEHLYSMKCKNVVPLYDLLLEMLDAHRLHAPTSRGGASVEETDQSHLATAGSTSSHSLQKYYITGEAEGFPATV
# human Norepinephrine Transporter (NET), SLC6A2 (gene 6530), sequence (P23975 whole entry, looked up): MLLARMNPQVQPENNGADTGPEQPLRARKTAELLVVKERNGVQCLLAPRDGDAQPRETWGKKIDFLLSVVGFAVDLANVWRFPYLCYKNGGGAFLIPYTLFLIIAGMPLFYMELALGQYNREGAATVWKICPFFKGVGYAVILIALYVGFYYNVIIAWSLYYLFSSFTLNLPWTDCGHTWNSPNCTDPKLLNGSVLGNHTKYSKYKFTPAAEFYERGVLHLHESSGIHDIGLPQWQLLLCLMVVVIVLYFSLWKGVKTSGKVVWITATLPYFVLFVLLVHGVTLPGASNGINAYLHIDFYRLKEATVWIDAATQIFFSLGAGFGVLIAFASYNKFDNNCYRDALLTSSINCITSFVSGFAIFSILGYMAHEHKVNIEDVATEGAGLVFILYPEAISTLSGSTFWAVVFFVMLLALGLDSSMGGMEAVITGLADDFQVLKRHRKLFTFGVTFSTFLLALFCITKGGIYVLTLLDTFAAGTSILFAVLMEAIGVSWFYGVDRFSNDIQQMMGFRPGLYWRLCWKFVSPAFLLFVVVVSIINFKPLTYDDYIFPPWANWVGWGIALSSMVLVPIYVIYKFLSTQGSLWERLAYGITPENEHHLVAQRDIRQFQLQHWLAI
# human Phosphoinositide 3-kinase alpha (PI3Ka), PIK3CA (gene 5290), sequence (P42336 whole entry, looked up): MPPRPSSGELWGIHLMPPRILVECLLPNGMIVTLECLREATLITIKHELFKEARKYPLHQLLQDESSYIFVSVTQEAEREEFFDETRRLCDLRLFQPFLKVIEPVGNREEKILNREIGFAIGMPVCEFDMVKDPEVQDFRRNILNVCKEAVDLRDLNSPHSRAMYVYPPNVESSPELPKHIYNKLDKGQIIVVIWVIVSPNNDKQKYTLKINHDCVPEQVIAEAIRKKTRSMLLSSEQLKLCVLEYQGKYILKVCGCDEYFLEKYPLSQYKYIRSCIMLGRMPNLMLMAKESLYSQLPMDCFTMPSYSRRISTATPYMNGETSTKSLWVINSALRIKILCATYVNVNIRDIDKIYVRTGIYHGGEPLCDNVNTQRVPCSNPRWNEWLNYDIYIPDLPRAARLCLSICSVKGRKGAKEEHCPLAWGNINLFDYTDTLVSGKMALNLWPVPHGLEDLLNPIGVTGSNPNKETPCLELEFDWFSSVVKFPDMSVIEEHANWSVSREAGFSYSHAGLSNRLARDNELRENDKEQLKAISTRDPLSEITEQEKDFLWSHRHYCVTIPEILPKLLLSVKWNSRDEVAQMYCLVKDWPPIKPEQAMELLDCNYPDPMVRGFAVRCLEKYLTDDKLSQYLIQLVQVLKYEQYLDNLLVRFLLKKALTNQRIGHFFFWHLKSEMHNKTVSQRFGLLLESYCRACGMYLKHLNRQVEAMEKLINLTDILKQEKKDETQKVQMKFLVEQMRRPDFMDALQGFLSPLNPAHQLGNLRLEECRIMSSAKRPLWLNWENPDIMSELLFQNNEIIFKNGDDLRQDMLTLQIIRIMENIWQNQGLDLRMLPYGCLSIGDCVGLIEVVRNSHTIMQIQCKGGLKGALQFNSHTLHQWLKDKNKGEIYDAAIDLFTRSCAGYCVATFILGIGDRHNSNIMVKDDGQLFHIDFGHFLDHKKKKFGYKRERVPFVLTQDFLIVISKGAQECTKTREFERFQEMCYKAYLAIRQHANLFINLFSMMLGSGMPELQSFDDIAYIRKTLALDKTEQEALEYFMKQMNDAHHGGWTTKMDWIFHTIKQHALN
# chimpanzee Androgen Receptor (AR), AR (gene 747460), sequence (O97775 whole entry, looked up): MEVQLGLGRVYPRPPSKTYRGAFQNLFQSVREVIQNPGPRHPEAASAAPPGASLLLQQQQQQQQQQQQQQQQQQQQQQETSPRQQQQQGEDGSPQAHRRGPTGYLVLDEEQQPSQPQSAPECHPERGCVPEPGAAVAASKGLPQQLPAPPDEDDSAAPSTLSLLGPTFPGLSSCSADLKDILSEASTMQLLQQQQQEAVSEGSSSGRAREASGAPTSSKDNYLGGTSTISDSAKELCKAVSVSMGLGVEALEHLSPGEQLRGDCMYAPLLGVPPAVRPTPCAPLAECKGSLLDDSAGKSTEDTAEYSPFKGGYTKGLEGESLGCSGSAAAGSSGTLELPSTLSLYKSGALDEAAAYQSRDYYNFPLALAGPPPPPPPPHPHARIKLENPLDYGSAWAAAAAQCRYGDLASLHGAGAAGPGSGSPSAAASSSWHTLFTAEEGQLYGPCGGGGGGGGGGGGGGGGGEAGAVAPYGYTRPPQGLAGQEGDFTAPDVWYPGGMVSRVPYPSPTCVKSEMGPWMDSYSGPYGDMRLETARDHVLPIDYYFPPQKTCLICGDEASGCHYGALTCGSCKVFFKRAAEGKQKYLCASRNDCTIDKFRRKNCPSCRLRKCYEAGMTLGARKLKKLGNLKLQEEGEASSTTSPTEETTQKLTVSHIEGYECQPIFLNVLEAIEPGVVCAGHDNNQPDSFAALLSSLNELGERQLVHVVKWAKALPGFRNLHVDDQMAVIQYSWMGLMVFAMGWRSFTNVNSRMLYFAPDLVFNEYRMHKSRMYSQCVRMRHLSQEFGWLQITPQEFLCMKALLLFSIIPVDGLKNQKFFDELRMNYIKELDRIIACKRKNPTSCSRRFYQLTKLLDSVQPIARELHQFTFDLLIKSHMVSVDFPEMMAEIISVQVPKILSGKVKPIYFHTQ
smiles,measurement,setting,value
O=C(O)c1ccccc1C(=O)O,outcome,[1],inactive
O=C(OCc1ccccc1)c1ccccc1,outcome,[2],inactive
Cc1ccccc1S(N)(=O)=O,outcome,[3],inactive
same,AC50,[4],1880 nM (active)
CCO[Si](CCCN)(OCC)OCC,outcome,[1],inactive
Cc1cccnc1,outcome,[2],inactive
NC(N)=Nc1nc(CSCCC(N)=NS(N)(=O)=O)cs1,outcome,[5],inactive
same,outcome,[6],inactive
same,outcome,[7],inactive
same,outcome,[8],inactive
same,outcome,[9],inactive
same,outcome,[10],inactive
same,outcome,[11],inactive
same,outcome,[12],inactive
same,outcome,[13],inactive
same,outcome,[14],inactive
same,outcome,[15],inactive
same,outcome,[16],inactive
same,outcome,[17],inactive
CCC(C)=NO,outcome,[18],inactive
CC[N+](CC)(CC(=O)Nc1c(C)cccc1C)Cc1ccccc1 (tested in a mixture with another compound),AC50,[5],694 nM (active)
same,outcome,[6],inactive
same,outcome,[7],inactive
same,outcome,[8],inactive
same,outcome,[9],inactive
same,AC50,[10],2130 nM (active)
same,outcome,[11],inactive
same,outcome,[12],inactive
same,outcome,[13],inactive
same,outcome,[14],inactive
same,outcome,[15],inactive
same,AC50,[16],1050 nM (active)
same,outcome,[17],inactive
C1CN(CCOCCN2CCOCC2)CCO1,outcome,[5],inactive
same,outcome,[6],inactive
same,outcome,[7],inactive
same,outcome,[8],inactive
same,outcome,[9],inactive
same,outcome,[10],inactive
same,outcome,[11],inactive
same,outcome,[12],inactive
same,outcome,[13],inactive
same,outcome,[14],inactive
same,outcome,[15],inactive
same,AC50,[16],3 nM (active)
same,outcome,[17],inactive
